Data as given in the supplement of paper PMC12067926.

Legend:
Experiment in all cases: relative growth (AUC of 72 h growth curve relative to DMSO control, dAUC) (ratio); higher = more growth (less inhibition), active = hit call of the paper
Settings in all cases: 20 µM;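 active = growth AUC significantly below the DMSO wells by Dunnett test; inactive = the rest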
[1] = compound: C=CCOC(Cn1ccnc1)c1ccc(Cl)cc1Cl
Summary of the method: (§1)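 Relative growth (dAUC) is the spline-integrated area under the growth curve divided by the mean of the DMSO-only control wells. Cultures were isolates from Icelandic stream sediments and Silwood Park soil, plus whole sediment communities, grown to carrying capacity in Luria–Bertani medium and diluted 1:100 into 96-well plates containing each chemical at 20 µM (1% DMSO). A600 was read hourly for 72 h on a plate reader, with brief shaking before each read, and values were averaged over three biological replicates.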

[2] = compound: CC(=O)CC(c1ccccc1)c1c(O)c2ccccc2oc1=O
Summary of the method: as §1

[3] = compound: CC1COc2ccccc2N1C(=O)C(Cl)Cl
Summary of the method: as §1

[4] = compound: CCCCC(CC)CN1C(=O)[C@@H]2[C@H](C1=O)[C@@H]1C=C[C@H]2C1 (mixture of isomers)
Summary of the method: as §1

[5] = compound: CCCCCCCCc1c(CC)nc2ncnn2c1N
Summary of the method: as §1

[6] = compound: CCCCOCCOCCOCc1cc2c(cc1CCC)OCO2
Summary of the method: as §1

[7] = compound: CCCOC(=O)NCCCN(C)C
Summary of the method: as §1

[8] = compound: COC(=O)c1csc(C)c1S(=O)(=O)NC(=O)n1nc(OC)n(C)c1=O
Summary of the method: as §1

[9] = compound: Cc1ccc(C(C)NC(=O)[C@@H](NC(=O)OC(C)C)C(C)C)cc1
Summary of the method: as §1

[10] = compound: Cc1nn(C)c(Oc2ccccc2)c1/C=N/OCc1ccc(C(=O)OC(C)(C)C)cc1
Summary of the method: as §1

[11] = compound: Cn1cc(C(=O)Nc2ccc(F)cc2-c2ccc(Cl)c(Cl)c2)c(C(F)F)n1
Summary of the method: as §1

[12] = compound: Cn1cc(C(=O)Nc2ccccc2-c2cc(F)c(F)c(F)c2)c(C(F)F)n1
Summary of the method: as §1

[13] = compound: O=C(NCc1ncc(C(F)(F)F)cc1Cl)c1c(Cl)cccc1Cl
Summary of the method: as §1

[14] = compound: Oc1c(Cl)cc(Cl)c(Cl)c1Cc1c(O)c(Cl)cc(Cl)c1Cl
Summary of the method: as §1

[15] = compound: S=C([S-])NCCNC(=S)[S-].S=C([S-])NCCNC(=S)[S-].[Mn+2].[Zn+2]
Summary of the method: as §1

[16] = compound: c1ccc2[nH]c(-c3cscn3)nc2c1
Summary of the method: as §1

Target	relative growth [1]	relative growth [2]	relative growth [3]	relative growth [4]	relative growth [5]	relative growth [6]	relative growth [7]	relative growth [8]	relative growth [9]	relative growth [10]	relative growth [11]	relative growth [12]	relative growth [13]	relative growth [14]	relative growth [15]	relative growth [16]
Carnobacterium 1 (Carnobacterium gallinarum)	0.879 (inactive)	0.827 (inactive)	0.955 (inactive)	0.823 (inactive)	1.13 (inactive)	0.363 (inactive)	0.986 (inactive)	1.17 (inactive)	1.01 (inactive)	0.951 (inactive)	0.779 (inactive)	1 (inactive)	1.16 (inactive)	0.00936 (active)	0.913 (inactive)	0.908 (inactive)
Oryzobacter 1 (Oryzobacter terrae)	0.0303 (active)	1.04 (inactive)	1.15 (inactive)	1.27	1.07 (inactive)	1.18 (inactive)	1.02 (inactive)	1.13 (inactive)	1.09 (inactive)	1.17 (inactive)	1.12 (inactive)	0.91 (inactive)	1.06 (inactive)	0.00191 (active)	0.909 (inactive)	1.15 (inactive)
Paenibacillus 1 (Paenibacillus castaneae)	0.0487 (active)	0.878 (inactive)	0.947 (inactive)	0.923 (inactive)	0.906 (inactive)	1 (inactive)	1.08 (inactive)	1.03 (inactive)	0.947 (inactive)	0.866 (inactive)	0.835 (inactive)	1.01 (inactive)	1.04 (inactive)	0.0147 (active)	0.978 (inactive)	0.987 (inactive)
Arthrobacter 2 (Arthrobacter humicola)	0.195 (active)	0.972 (inactive)	0.871 (inactive)	0.869 (inactive)	0.929 (inactive)	0.384 (active)	1.07 (inactive)	1 (inactive)	0.87 (inactive)	0.771 (inactive)	0.627 (inactive)	0.983 (inactive)	0.96 (inactive)	0.00995 (active)	0.932 (inactive)	1.19 (inactive)
Community 4	0.814 (inactive)	0.952 (inactive)	0.85 (inactive)	0.807 (inactive)	0.98 (inactive)	0.824 (inactive)	0.992 (inactive)	1.09 (inactive)	0.867 (inactive)	1.11 (inactive)	0.837 (inactive)	1.1 (inactive)	0.943 (inactive)	0.435 (active)	1.13 (inactive)	0.997 (inactive)
Prolinoborus 1 (Prolinoborus fasciculus)	0.664 (active)	0.986 (inactive)	0.921 (inactive)	0.937 (inactive)	0.883 (inactive)	0.915 (inactive)	1.04 (inactive)	1.02 (inactive)	1.02 (inactive)	0.945 (inactive)	0.947 (inactive)	1.01 (inactive)	0.999 (inactive)	0.0191 (active)	0.861 (inactive)	0.964 (inactive)
Pseudomonas 1 (Pseudomonas baetica)	1.01 (inactive)	1.09 (inactive)	1.04 (inactive)	1.13 (inactive)	0.923 (inactive)	1.04 (inactive)	0.968 (inactive)	1.1 (inactive)	1.06 (inactive)	1.14 (inactive)	1.15 (inactive)	0.984 (inactive)	1.04 (inactive)	0.559 (active)	0.921 (inactive)	0.944 (inactive)
Flavobacterium 2 (Flavobacterium succinicans)	0.489 (active)	0.983 (inactive)	0.926 (inactive)	0.916 (inactive)	0.961 (inactive)	0.976 (inactive)	1.03 (inactive)	1 (inactive)	0.933 (inactive)	0.952 (inactive)	0.849 (inactive)	0.962 (inactive)	0.966 (inactive)	0.0105 (active)	1.13 (inactive)	1.03 (inactive)
Community 7	0.922 (inactive)	1.03 (inactive)	0.994 (inactive)	0.872 (inactive)	1.03 (inactive)	1.04 (inactive)	1.12 (inactive)	1.02 (inactive)	1.08 (inactive)	1 (inactive)	1.06 (inactive)	1.05 (inactive)	1.07 (inactive)	0.468 (inactive)	1.12 (inactive)	1.03 (inactive)
Serratia 1 (Serratia sp. 2015-2462-01)	0.919 (inactive)	0.952 (inactive)	0.946 (inactive)	0.932 (inactive)	0.971 (inactive)	0.954 (inactive)	0.979 (inactive)	0.99 (inactive)	0.955 (inactive)	0.973 (inactive)	0.949 (inactive)	1.02 (inactive)	0.994 (inactive)	0.00199 (active)	1.06 (inactive)	0.982 (inactive)
Hymenobacter 1 (Hymenobacter glaciei)	0.768 (inactive)	1.08 (inactive)	0.952 (inactive)	0.932 (inactive)	1.05 (inactive)	0.845 (inactive)	1.07 (inactive)	1.08 (inactive)	0.999 (inactive)	1.06 (inactive)	0.927 (inactive)	0.91 (inactive)	1 (inactive)	0.00356 (active)	0.998 (inactive)	0.917 (inactive)
Bacillus 1 (Bacillus foraminis)	0.916 (inactive)	1.09 (inactive)	0.965 (inactive)	1.04 (inactive)	1.05 (inactive)	1.03 (inactive)	1.01 (inactive)	1.11 (inactive)	0.884 (inactive)	1.07 (inactive)	0.918 (inactive)	1.06 (inactive)	1.08 (inactive)	0.408 (active)	1.05 (inactive)	0.853 (inactive)
Community 6	0.861 (inactive)	0.916 (inactive)	0.942 (inactive)	0.75 (inactive)	1.02 (inactive)	0.907 (inactive)	1.02 (inactive)	1.01 (inactive)	0.928 (inactive)	0.712 (inactive)	0.852 (inactive)	1.06 (inactive)	0.966 (inactive)	0.442 (active)	1.16 (inactive)	1.01 (inactive)
Arthrobacter 1 (Arthrobacter humicola)	0.626 (active)	1.01 (inactive)	0.901 (inactive)	0.835 (inactive)	0.931 (inactive)	1.01 (inactive)	1.04 (inactive)	1.12 (inactive)	0.932 (inactive)	1.26 (inactive)	0.846 (inactive)	0.99 (inactive)	0.993 (inactive)	0.00912 (active)	0.994 (inactive)	0.932 (inactive)
Rhizobium 1 (Rhizobium herbae)	0.836 (inactive)	0.893 (inactive)	1.03 (inactive)	0.888 (inactive)	0.952 (inactive)	1.04 (inactive)	1.06 (inactive)	0.92 (inactive)	1.02 (inactive)	1.02 (inactive)	0.332 (active)	0.185 (active)	0.977 (inactive)	0.0348 (active)	1.09 (inactive)	1.14 (inactive)
Community 8	0.913 (inactive)	1.03 (inactive)	1.03 (inactive)	0.989 (inactive)	1.07 (inactive)	0.957 (inactive)	1.03 (inactive)	1.01 (inactive)	0.972 (inactive)	1.01 (inactive)	0.943 (inactive)	1.04 (inactive)	1.02 (inactive)	0.806 (inactive)	1.13 (inactive)	0.998 (inactive)
